Laboratory results: the supplement of paper PMC11417369
Over roughly 25,000 sequences, “ln(normalized median fluorescence intensity)” has its median near 7.1; the highest 2% begin near 10. What follows is part of a selection rich in the highest values, with near analogues and random picks from the rest.

tested on: PfSIP2 AP2 domain 1 (GST-tagged); assay: gcPBM binding intensity (ln(normalized median fluorescence intensity)); higher = stronger DNA binding
Summary of the method: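 The highest Masliner-normalised natural-log median intensity across replicate spots of either probe orientation is reported as binding intensity. GST-tagged P. falciparum DNA-binding domains expressed in E. coli were applied for 1 h to an Agilent 4 × 180k array of primer-extended double-stranded 36-bp intergenic genomic probes plus negative controls, and bound protein was detected with Alexa488 anti-GST antibody and scanned at 488 nm.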

Row | Sequence | gcPBM binding intensity (ln)
1 | CATGTATGTACCATGGTGCAACAATATTTTTAACAA [GTGCAC_site9597] | 10.6
2 | AAGATAATTACGCACACACACACACGCCCACAACTA [CACACA_site7255] | 7.34
3 | AAAAAAAAAAAAAATAGTACAATACCCAAATATAAC [XGTACX_site6684] | 7.3
4 | AAGAAAATATAAAATGCACACTATAAATTGTATATA [CACACA_site7928] | 7.84
5 | ATGCAAAATAAAGAAGCACACAAAAATGAAATATAT [CACACA_site9217] | 7.2
6 | AGTCATATAAATAGTAGTACTGTGTGTGAAGAAAAA [XGTACX_site5056] | 7.42
7 | TAAATTATAATATGCACACAAAATGTTATATTAAAA [CACACA_site376] | 7.01
8 | TATAATTTATTAAGGGGTACATATATTTCATGATAA [XGTACX_site5141] | 7.19
9 | TAAGTATAATATTGATGTACATATAATAACTTGTAT [XGTACX_site417] | 7.03
10 | AAATAAAGAATATAAATACACACTTAAATATATATT [CACACA_site4007] | 6.73
11 | TTTTTTTTTTTTTGGTGTACCATAGGTAAAATGATT [XGTACX_site8020] | 7.2
12 | CAAATATATATTTATTGTACATATTGTTTATATGGT [XGTACX_site5246] | 7.14
13 | CTTTGGTTATAACACACATGCACACGTAAATAAATA [TGCATGCA_site976] | 7.63
14 | TATTTAAAATAATGTGCAAAAGAATAAATAAATAAA [TGCATGCA_negctrl_site194] | 7.23
15 | CGGACATACATAGGAACATGCAAAATTTTTTATTTT [TGCATGCA_site575] | 6.78
16 | TGAGTATATATAAATACACACCAAATGTTAATATAT [CACACA_site5022] | 6.8
17 | TATATATATATATGTGGTACATAAAATTATTATTTT [XGTACX_site4554] | 9.55
18 | TTCTTTTCTCTTTTAATCATATTATATAAATGAATA [CACACA_negctrl_site820] | 7.29
19 | TAATATAAATGAAAGGTGCTTTTGCTTTCTTTTTTT | 7.08
20 | TATATATTATACACGTGTACACATTATAACAATATA [XGTACX_site7799] | 7.4
21 | TAATTAATTTACATTTTAATTTTATACAAAATTTAT [CACACA_negctrl_site830] | 6.7
22 | TATATATATATATAGGTGCAATATTGAAAAAATATC [GTGCAC_site9535] | 9.82
23 | TAAAATAATATTTATGTGCACATATAATTATTAATT | 8.71
24 | ATATATTTTTTTTCTTCACACACATGAATTATATAT [CACACA_site9053] | 7.45

Row | Sequence | gcPBM binding intensity (ln)
25 | TATTAAATTTATCGGAGTACATTTAAATGTATATAC [XGTACX_site7975] | 7.13
26 | TTTGTTCTTTTTGAAGTGCACTGAAATATAACAAAA | 10.7
27 | CACCCCCACAGACACACACACACACCGATATATATA [CACACA_site8010] | 7.89
28 | AAATATTTGTGTGGTTGTACTATAATGATAAAAATA [XGTACX_site7703] | 7.27
29 | TAATCATTTTAGCTTACACACAAAATTTTGTTATAA [CACACA_site2939] | 6.93
30 | AATAATTCATCATATGCACACACAATACCAAAATGT [CACACA_site7945] | 8.05
31 | TGTGCGGAAATAAGTGCACACATAGATATCTGTATT [CACACA_site5935] | 10.9
32 | AATACATATTCAAAGGTGCAAAATAAAAATATACAT [GTGCAC_site9743] | 11
33 | TATATATAATATACATGTACAAATGTATTTAAAAAT [XGTACX_site6090] | 7.07
34 | ATAAAAATTGATTATACACACGCGCACCCACAACAA [CACACA_site3536] | 11.2
35 | CATTATAAAAAATAAAAAAGAAATAATTGTATATGC [CACACA_negctrl_site478] | 7
36 | ATTTATATTAAAAGTGTGCACTTTTTTTTTTTTTTT | 10.1
37 | TGAACAGGTCATAATTTACACACTATATATTTTATT [CACACA_site8123] | 6.87
38 | TATTTTTAGAAAATAAAGAAGGAGAATTGAAAATAT [CACACA_negctrl_site361] | 7.06
39 | TATGGGTTTATATAGGTGCAATATATGTATATATAA | 10.2
40 | ATATCATTTTCCTGCACACATAAATTTATATAATAT [CACACA_site1048] | 7.82
41 | TATATCTGTTTATATTGTACACATATATATATATAT [XGTACX_site714] | 9.28
42 | ATTTTTTTTTCTTTCGCACACGTGAAAGAATTTCTA [CACACA_site2052] | 7.13
43 | AGTACATTTTTGTGTGTGCACTAATATTATATACTT [GTGCAC_site9568] | 10.3
44 | TTTTTTTTTTTTTTTTTTGGTGAGAGAAGAAAATTC [CACACA_negctrl_site950] | 7.02
45 | TATATGGAGAGATATGCACACTGTATGAATGCCCCC [CACACA_site8853] | 9.32
46 | ATAATAATAAAGTGAACACACACATATAATATATAT [CACACA_site9378] | 7.19
47 | CGAAATCATATGTACACACACATATATATATATATA [CACACA_site2151] | 9.32
48 | ATGTAGATAAAACGTGTGCACATGTTTTTTGTTATT | 8.7
